According to publication PMC5700166:
Positions count from the first letter of the chain named.

What was measured:
Assay in all cases: protein-binding microarray (PBM); PBM: ~300 nM protein, 6 mM HEPES pH 7.8, 80 mM KCl, 0.5 mM EDTA, 0.5 mM EGTA, 6% glycerol, 35 ng/ul poly-dIdC, 1% milk, 1 h, room temperature; Ap Aiptasia and Nv Nematostella (sea anemones) / Co Capsaspora / Aq Amphimedon (sponge) / Dm Drosophila / Hu human; RHD is the Rel homology domain; high values mean tight binding
Conditions in all cases: dsDNA, one strand shown
GST-Ap-NF-kB RHD = biological target: T1, GST-Ap-NF-kB RHD (Exaiptasia pallida (Aiptasia), UniProt A0A913YAJ5 2-422)
T1 sequence: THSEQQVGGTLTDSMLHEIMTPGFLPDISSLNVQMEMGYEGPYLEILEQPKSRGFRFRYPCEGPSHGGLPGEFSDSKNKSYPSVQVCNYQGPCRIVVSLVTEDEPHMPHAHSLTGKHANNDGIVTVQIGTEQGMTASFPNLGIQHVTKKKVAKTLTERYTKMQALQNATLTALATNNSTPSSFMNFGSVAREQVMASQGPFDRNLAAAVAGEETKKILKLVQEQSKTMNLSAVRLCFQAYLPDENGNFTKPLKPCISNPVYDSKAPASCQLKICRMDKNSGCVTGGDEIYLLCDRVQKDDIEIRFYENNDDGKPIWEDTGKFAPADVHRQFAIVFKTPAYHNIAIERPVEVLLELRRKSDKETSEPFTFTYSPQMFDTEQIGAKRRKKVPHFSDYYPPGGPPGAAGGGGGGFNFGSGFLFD

[1] = biological target: T2, GST-Nv-NF-kB (Cys allele) (Nematostella vectensis, UniProt E5G601 2-411)
T2 sequence: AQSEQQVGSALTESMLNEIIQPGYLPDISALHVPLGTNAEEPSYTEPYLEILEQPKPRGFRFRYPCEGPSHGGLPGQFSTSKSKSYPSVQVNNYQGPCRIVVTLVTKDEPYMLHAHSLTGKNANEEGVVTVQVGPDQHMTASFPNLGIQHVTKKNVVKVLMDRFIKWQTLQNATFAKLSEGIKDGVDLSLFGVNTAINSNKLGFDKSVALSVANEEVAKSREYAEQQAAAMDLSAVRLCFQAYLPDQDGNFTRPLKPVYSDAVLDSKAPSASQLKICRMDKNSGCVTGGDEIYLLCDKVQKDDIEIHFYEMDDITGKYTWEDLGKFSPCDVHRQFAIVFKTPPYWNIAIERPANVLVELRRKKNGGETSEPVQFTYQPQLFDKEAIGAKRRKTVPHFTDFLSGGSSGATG

[2] = biological target: T3, GST-Nv-NF-kB (Ser allele) (Nematostella vectensis, UniProt A7UNT2 2-411)
T3 sequence: T2 sequence with Q21R, C66S, S207N, E215Q, V217A, E225K, A268E, D399E

GST-Co-NF-kB = biological target: T4, GST-Co-NF-kB (Capsaspora owczarzaki, UniProt F1ARL5 200-546)
T4 sequence: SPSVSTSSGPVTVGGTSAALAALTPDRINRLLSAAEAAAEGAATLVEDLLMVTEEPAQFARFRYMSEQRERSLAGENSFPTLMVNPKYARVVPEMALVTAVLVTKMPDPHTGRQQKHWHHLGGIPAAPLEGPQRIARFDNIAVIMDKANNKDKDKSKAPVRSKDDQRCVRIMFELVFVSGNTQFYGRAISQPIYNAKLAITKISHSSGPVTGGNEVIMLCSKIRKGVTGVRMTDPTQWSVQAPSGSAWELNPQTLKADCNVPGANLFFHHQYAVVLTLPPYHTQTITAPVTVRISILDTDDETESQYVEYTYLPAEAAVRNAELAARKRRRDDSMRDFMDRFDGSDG

GST-Dm-Relish = biological target: T5, GST-Dm-Relish (Drosophila melanogaster, UniProt Q94527 99-473)
T5 sequence: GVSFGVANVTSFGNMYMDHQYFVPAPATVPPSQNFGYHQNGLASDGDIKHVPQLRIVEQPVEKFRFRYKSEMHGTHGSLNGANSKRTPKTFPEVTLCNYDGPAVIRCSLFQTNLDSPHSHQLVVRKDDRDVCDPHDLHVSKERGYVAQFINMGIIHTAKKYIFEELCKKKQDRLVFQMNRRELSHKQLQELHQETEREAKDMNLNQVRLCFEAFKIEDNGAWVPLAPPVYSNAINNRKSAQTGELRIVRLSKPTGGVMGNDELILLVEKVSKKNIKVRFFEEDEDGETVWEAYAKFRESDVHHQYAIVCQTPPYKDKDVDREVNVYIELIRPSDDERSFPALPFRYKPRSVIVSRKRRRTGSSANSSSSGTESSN

GST-Aq-NF-kB = biological target: T6, GST-Aq-NF-kB (Amphimedon queenslandica, UniProt A9Y5G7 2-389)
T6 sequence: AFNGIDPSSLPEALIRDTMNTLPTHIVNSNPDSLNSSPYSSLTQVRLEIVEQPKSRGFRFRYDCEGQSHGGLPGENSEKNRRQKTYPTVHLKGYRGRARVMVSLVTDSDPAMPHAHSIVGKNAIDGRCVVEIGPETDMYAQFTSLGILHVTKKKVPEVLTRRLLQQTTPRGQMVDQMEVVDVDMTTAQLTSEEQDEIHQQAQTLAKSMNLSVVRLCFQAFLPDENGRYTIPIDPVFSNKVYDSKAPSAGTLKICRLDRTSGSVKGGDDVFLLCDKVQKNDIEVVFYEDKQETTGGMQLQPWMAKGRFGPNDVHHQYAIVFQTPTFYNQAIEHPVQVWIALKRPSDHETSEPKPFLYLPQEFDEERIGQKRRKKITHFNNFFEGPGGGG

GST-Hu-p50 = GST-Hu-p50 (Homo sapiens, UniProt P19838 7-356)
Chain of GST-Hu-p50 (P19838 7-356): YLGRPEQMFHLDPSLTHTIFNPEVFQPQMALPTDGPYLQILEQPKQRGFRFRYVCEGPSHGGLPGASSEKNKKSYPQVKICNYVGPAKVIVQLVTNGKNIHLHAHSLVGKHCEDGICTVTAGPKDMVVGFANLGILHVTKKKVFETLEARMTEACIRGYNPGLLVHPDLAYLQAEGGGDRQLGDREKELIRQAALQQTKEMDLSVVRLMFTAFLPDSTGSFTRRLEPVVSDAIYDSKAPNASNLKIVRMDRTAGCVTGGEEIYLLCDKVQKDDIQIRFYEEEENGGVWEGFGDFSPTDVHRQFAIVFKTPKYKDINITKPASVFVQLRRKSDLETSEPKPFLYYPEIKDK

Sequence	binding signal (GST-Ap-NF-kB RHD)	binding signal [1]	binding signal [2]	binding signal (GST-Co-NF-kB)	binding signal (GST-Dm-Relish)	binding signal (GST-Aq-NF-kB)	binding signal (GST-Hu-p50)
CCGATTAACATCAGATATTCCCCTGATGTTAATCGGGTCTTGATTCGCTTGACGCTGCTG	7.71 z-score	9.63 z-score	8.71 z-score	8.17 z-score	5.36 z-score	7.31 z-score	5.94 z-score
CCGATTAACATCAGGGGGGTACCTGATGTTAATCGGGTCTTGATTCGCTTGACGCTGCTG	5.8 z-score	3.31 z-score	3.85 z-score	4.86 z-score	5.81 z-score	5.74 z-score	4.26 z-score
CCGATTAACATCAAAAACTTCCCTGATGTTAATCGGGTCTTGATTCGCTTGACGCTGCTG	5.3 z-score	5.84 z-score	6.81 z-score	3.89 z-score	5.16 z-score	6.27 z-score	4.68 z-score
CCGATTAACATCAAATTTTCCCGTGATGTTAATCGGGTCTTGATTCGCTTGACGCTGCTG	4.26 z-score	6.26 z-score	7.05 z-score	6.38 z-score	3.36 z-score	5.86 z-score	4.58 z-score
CCGATTAACATCAGGCAATCCCCTGATGTTAATCGGGTCTTGATTCGCTTGACGCTGCTG	7.27 z-score	7.19 z-score	6.86 z-score	1.6 z-score	6.78 z-score	7.01 z-score	5.39 z-score
CCGATTAACATCAAGATTTCCCCTGATGTTAATCGGGTCTTGATTCGCTTGACGCTGCTG	8.78 z-score	10.4 z-score	13.2 z-score	9.09 z-score	6.87 z-score	7.44 z-score	7.38 z-score
CCGATTAACATCACGGGAAAACCTGATGTTAATCGGGTCTTGATTCGCTTGACGCTGCTG	4.2 z-score	4.49 z-score	5.49 z-score	5.1 z-score	4.62 z-score	5.78 z-score	3.46 z-score
CCGATTAACATCAGAATATCCCCTGATGTTAATCGGGTCTTGATTCGCTTGACGCTGCTG	7.8 z-score	7.86 z-score	8.08 z-score	3.97 z-score	6.49 z-score	5.85 z-score	5.75 z-score
CCGATTAACATCACCCCACCCCCTGATGTTAATCGGGTCTTGATTCGCTTGACGCTGCTG	3.67 z-score	2.66 z-score	3.49 z-score	3.94 z-score	4.21 z-score	3.4 z-score	3.36 z-score
CCGATTAACATCAGGGATTCCCCTGATGTTAATCGGGTCTTGATTCGCTTGACGCTGCTG	13.9 z-score	13.2 z-score	15.4 z-score	6.68 z-score	11.2 z-score	11.5 z-score	8.74 z-score
CCGATTAACATCAGGGGAAAGACTGATGTTAATCGGGTCTTGATTCGCTTGACGCTGCTG	4.98 z-score	6.57 z-score	7.06 z-score	4.97 z-score	6.16 z-score	5.51 z-score	4.9 z-score
CCGATTAACATCAGGGGAGTCCATGATGTTAATCGGGTCTTGATTCGCTTGACGCTGCTG	6.16 z-score	3.64 z-score	4.15 z-score	3.05 z-score	6.79 z-score	4.34 z-score	3.32 z-score
CCGATTAACATCAACTTTCCCCCTGATGTTAATCGGGTCTTGATTCGCTTGACGCTGCTG	7.6 z-score	7.45 z-score	9.1 z-score	9.36 z-score	3.9 z-score	6.57 z-score	6.16 z-score
CCGATTAACATCAAGGGGGAATCTGATGTTAATCGGGTCTTGATTCGCTTGACGCTGCTG	8.47 z-score	8.91 z-score	9.87 z-score	8.32 z-score	6.04 z-score	6.38 z-score	7.36 z-score
CCGATTAACATCAGGGGACGTACTGATGTTAATCGGGTCTTGATTCGCTTGACGCTGCTG	4.18 z-score	3.48 z-score	3.58 z-score	2.33 z-score	6.95 z-score	4.39 z-score	3.75 z-score
CCGATTAACATCAGGGACTGCCCTGATGTTAATCGGGTCTTGATTCGCTTGACGCTGCTG	4.31 z-score	4.95 z-score	3.06 z-score	1.04 z-score	4.22 z-score	7.19 z-score	4.14 z-score
CCGATTAACATCACAAAAGCCCCTGATGTTAATCGGGTCTTGATTCGCTTGACGCTGCTG	6.25 z-score	8.09 z-score	7.4 z-score	1.08 z-score	6.85 z-score	7.27 z-score	6.34 z-score
